About 7,900 targets were measured; listed, in parts, are those with a hit and a random draw of the rest. About 0.6% of all pairs of compound and target were hits. Values without a mark were called inactive.
Assays:
Assay in all cases: log2 fold change, soluble protein after heating vs DMSO (PISA); higher = thermal stabilisation; K562 cells, 10 uM, 30 min; active = over 0.2 and 3.5 SD of the protein, either way, in both replicates (recomputed)
[1] = compound: COC1=CC=C(C=C1)CN2C=CC3=C2C=C(C=C3)C(=O)NO
Summary of the method: (§1)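 K562 cells at 2×10^6 cells/mL were treated for 30 min with 10 μM compound, and aliquots were heated for 3 min over 48°C-58°C before pooling. Extraction used PBS with 0.5% NP-40 at 4°C, and soluble protein was the supernatant after 21,000xg for 90 min, measured by TMTpro 16plex LC-MS/MS with channel sums equalised. Thermal stability values, relative to control samples and from duplicates, are log2 fold changes.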

[2] = compound: CON(C)C(=O)N1N=C(c2cc(F)ccc2F)S[C@@]1(CCCN)c1ccccc1 [filanesib]
Summary of the method: as §1

[3] = compound: CO[C@H]1C[C@@H]2CC[C@@H](C)[C@@](O)(O2)C(=O)C(=O)N2CCCC[C@H]2C(=O)O[C@H]([C@H](C)C[C@@H]2CC[C@H](n3cnnn3)[C@H](OC)C2)CC(=O)[C@H](C)/C=C(\C)[C@@H](O)[C@@H](OC)C(=O)[C@H](C)C[C@H](C)/C=C/C=C/C=C/1C [zotarolimus]
Summary of the method: as §1

[4] = compound: COc1cc(C(=O)O)ccc1NC(=O)[C@@H]1N[C@@H](CC(C)(C)C)[C@](C#N)(c2ccc(Cl)cc2F)[C@H]1c1cccc(Cl)c1F [idasanutlin]
Summary of the method: as §1

[5] = compound: COc1cc(Nc2ncc3c(n2)-c2ccc(Cl)cc2C(c2c(F)cccc2OC)=NC3)ccc1C(=O)O [alisertib]
Summary of the method: as §1

[6] = compound: COc1cc2nc(-c3cc(F)ccc3O)nc(N[C@@H]3CNC[C@H]3C(C)(C)O)c2cc1OC
Summary of the method: as §1

[7] = compound: COc1cc2ncnc(Nc3ccc(F)c(Cl)c3)c2cc1OCCCN1CCOCC1 [gefitinib]
Summary of the method: as §1

[8] = compound: COc1cccc2cc(-c3nc([C@H]4CC[C@H](C(=O)O)CC4)n4ncnc(N)c34)[nH]c12
Summary of the method: as §1

[9] = compound: CS(=O)(=O)CCNCc1ccc(-c2ccc3ncnc(Nc4ccc(OCc5cccc(F)c5)c(Cl)c4)c3c2)o1 [lapatinib]
Summary of the method: as §1

[10] = compound: CS(=O)(=O)N1CCN(Cc2cc3nc(-c4cccc5[nH]ncc45)nc(N4CCOCC4)c3s2)CC1 [pictilisib]
Summary of the method: as §1

[11] = compound: CS(=O)(=O)c1ccc(-c2cnc(N)c(C(=O)Nc3ccccc3)n2)cc1
Summary of the method: as §1

[12] = compound: C[C@@H](Oc1cc(-c2cnn(C3CCNCC3)c2)cnc1N)c1c(Cl)ccc(F)c1Cl [crizotinib]
Summary of the method: as §1

[13] = compound: C[C@@H]1COCCN1C2=NC(=NC(=C2)C3(CC3)S(=O)(=O)C)C4=C5C=CNC5=CC=C4
Summary of the method: as §1

[14] = compound: C[C@H](C1=CC=C(C=C1)C(=O)NC2=C3C=CNC3=NC=C2)N
Summary of the method: as §1

[15] = compound: C[C@H](Nc1ncnc2nc[nH]c12)c1cc2cccc(Cl)c2c(=O)n1-c1ccccc1 [duvelisib]
Summary of the method: as §1

[16] = compound: Cc1cc(Nc2cc(CN3CCOCC3)c3nc(C)c(Cc4ccc(Cl)cc4F)n3n2)n[nH]1 [gandotinib]
Summary of the method: as §1

[17] = compound: Cc1cc(Nc2cc(N3CCN(C)CC3)nc(Sc3ccc(NC(=O)C4CC4)cc3)n2)n[nH]1 [tozasertib]
Summary of the method: as §1

[18] = compound: Cc1cc(SCc2sc(-c3ccc(C(F)(F)F)cc3)nc2C)ccc1OCC(=O)O
Summary of the method: as §1

[19] = compound: Cc1ccc(-n2nc(C(C)(C)C)cc2NC(=O)Nc2ccc(OCCN3CCOCC3)c3ccccc23)cc1 [doramapimod]
Summary of the method: as §1

[20] = compound: Cc1ccc(C(=O)N(CCCN)[C@@H](c2nc3cc(Cl)ccc3c(=O)n2Cc2ccccc2)C(C)C)cc1 [ispinesib]
Summary of the method: as §1

Chain of UniProt O75208 (O75208 whole entry, looked up): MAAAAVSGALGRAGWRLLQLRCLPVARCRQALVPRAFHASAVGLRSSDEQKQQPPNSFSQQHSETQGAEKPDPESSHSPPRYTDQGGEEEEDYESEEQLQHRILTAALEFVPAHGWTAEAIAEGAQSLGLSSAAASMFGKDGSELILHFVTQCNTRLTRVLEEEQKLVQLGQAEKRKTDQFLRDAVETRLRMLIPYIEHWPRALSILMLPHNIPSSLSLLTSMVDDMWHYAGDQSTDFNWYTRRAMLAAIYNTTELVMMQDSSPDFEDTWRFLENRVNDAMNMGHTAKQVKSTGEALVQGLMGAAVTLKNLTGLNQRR
Chain of UniProt P05937 (P05937 whole entry, looked up): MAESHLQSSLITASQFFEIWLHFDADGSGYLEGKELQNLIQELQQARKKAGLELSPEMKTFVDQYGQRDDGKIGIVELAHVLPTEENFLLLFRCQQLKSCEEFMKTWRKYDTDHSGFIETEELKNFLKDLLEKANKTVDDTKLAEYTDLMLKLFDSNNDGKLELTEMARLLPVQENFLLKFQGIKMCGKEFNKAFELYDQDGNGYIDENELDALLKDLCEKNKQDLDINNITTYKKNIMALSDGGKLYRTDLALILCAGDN
Chain of UniProt P06493 (P06493 whole entry, looked up): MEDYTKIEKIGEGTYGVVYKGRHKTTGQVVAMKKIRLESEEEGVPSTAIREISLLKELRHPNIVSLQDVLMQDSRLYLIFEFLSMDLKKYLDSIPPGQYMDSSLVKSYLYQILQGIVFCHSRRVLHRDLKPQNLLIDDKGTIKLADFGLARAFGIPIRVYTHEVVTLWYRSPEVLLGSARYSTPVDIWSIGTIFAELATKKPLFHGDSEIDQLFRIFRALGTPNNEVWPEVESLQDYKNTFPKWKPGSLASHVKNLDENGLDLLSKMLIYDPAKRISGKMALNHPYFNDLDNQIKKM
Chain of UniProt Q8N163 (Q8N163 whole entry, looked up): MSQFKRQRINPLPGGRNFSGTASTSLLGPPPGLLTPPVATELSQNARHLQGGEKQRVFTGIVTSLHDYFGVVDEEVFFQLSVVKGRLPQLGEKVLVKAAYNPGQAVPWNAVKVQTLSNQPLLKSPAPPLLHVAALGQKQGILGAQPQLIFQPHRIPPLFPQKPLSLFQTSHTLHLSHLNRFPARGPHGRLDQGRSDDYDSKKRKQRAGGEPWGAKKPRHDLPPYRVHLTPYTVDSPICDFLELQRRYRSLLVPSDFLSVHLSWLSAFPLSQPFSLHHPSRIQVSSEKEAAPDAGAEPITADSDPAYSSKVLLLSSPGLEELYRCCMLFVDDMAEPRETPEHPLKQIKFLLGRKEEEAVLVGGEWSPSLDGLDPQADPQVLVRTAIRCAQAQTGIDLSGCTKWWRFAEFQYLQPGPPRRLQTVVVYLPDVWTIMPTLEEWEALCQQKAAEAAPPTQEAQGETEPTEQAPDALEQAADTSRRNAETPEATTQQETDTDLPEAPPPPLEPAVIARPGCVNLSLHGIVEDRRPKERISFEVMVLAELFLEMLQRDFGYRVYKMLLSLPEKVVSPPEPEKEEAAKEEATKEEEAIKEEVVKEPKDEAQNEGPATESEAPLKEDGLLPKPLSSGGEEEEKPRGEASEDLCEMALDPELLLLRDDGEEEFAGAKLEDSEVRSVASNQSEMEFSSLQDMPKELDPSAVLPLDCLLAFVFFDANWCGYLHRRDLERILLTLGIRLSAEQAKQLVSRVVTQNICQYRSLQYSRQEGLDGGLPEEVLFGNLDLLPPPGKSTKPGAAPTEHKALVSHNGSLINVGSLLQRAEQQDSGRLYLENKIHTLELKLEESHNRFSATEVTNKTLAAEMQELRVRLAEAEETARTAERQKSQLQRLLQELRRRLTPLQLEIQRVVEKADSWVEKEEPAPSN
Chain of UniProt Q13555 (Q13555 whole entry, looked up): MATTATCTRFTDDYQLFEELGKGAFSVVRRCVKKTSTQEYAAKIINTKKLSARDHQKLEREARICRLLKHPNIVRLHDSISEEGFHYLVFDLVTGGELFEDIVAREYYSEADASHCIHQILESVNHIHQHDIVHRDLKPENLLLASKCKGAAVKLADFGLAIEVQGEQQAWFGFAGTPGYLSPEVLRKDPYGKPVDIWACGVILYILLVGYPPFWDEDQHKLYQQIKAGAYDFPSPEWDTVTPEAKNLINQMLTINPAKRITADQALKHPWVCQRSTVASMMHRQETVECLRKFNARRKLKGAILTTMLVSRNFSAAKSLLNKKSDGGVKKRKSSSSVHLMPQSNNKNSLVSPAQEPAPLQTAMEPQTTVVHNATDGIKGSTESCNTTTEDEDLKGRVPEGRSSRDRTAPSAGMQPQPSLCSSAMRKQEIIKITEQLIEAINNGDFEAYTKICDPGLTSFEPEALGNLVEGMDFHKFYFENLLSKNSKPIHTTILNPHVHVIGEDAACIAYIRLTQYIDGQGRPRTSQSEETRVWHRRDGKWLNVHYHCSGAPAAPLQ
Chain of UniProt Q96MX0 (Q96MX0 whole entry, looked up): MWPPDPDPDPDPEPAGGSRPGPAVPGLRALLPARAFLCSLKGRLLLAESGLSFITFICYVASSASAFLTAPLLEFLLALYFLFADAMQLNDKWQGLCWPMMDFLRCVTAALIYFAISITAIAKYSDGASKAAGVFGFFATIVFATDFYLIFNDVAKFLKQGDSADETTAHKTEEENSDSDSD
Chain of UniProt O43405 (O43405 whole entry, looked up): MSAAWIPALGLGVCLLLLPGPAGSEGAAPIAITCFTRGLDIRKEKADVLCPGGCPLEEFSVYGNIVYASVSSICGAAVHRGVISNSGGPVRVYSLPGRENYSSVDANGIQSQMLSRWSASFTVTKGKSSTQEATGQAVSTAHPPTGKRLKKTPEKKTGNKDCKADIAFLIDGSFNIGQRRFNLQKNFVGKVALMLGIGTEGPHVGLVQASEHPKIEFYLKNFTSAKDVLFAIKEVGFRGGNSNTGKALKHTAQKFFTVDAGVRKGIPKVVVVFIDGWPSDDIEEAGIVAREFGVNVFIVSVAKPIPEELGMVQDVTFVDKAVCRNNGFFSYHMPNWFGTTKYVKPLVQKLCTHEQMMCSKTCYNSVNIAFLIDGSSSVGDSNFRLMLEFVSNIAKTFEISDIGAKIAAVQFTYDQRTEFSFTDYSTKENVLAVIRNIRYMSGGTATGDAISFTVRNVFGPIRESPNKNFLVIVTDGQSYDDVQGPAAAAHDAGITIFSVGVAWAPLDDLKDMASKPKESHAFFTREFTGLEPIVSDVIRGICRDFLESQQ
Chain of UniProt O60563 (O60563 whole entry, looked up): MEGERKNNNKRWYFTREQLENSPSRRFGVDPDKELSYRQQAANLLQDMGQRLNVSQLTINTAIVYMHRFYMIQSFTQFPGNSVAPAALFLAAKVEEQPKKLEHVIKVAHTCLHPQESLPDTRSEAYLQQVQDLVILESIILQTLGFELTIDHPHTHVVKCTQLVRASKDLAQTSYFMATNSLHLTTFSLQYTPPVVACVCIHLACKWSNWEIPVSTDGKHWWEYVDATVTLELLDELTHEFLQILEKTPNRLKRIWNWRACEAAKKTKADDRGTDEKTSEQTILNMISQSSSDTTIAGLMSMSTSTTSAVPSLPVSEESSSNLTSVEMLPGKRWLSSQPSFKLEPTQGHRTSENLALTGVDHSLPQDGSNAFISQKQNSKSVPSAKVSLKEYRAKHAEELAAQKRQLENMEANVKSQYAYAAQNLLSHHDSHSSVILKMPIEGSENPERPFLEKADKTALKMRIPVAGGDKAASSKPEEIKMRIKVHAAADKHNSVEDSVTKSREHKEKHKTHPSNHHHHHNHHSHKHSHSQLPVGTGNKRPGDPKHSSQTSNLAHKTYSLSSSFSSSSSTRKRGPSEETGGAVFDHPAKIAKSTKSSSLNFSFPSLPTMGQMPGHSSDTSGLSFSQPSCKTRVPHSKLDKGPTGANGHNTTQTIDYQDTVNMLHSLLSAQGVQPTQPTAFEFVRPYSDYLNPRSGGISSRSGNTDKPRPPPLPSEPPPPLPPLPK
Chain of UniProt Q9Y6K0 (Q9Y6K0 whole entry, looked up): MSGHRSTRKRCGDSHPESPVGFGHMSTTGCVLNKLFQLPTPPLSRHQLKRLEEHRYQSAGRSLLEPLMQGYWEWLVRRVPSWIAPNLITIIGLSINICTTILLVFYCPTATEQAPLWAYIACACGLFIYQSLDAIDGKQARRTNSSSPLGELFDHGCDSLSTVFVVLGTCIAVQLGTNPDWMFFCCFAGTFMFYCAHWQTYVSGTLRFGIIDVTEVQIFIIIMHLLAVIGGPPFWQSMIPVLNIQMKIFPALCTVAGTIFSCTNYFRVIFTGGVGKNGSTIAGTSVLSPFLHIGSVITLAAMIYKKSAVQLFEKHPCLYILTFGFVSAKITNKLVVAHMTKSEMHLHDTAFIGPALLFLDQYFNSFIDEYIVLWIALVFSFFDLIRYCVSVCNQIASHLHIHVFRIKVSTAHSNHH
Chain of UniProt P42574 (P42574 whole entry, looked up): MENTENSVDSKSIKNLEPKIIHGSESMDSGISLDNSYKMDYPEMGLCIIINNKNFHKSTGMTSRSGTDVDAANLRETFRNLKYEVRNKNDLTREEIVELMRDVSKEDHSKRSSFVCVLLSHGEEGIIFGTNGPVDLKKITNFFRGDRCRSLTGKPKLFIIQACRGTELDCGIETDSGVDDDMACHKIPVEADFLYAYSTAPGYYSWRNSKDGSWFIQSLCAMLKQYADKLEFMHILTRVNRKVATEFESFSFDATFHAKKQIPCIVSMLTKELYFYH
Chain of UniProt Q00534 (Q00534 whole entry, looked up): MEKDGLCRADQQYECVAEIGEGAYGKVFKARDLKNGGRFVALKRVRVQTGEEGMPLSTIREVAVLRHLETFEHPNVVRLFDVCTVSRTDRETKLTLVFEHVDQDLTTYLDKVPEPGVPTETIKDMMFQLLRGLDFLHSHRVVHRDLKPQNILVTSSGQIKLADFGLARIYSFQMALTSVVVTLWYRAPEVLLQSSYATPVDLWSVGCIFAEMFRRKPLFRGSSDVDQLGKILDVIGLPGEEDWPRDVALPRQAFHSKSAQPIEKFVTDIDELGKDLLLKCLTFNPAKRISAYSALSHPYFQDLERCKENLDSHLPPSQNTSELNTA
Chain of UniProt P24311 (P24311 whole entry, looked up): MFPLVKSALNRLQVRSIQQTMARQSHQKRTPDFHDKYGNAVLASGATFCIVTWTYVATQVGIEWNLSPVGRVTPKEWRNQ

Row | Target | log2 fold change [1] | log2 fold change [2] | log2 fold change [3] | log2 fold change [4] | log2 fold change [5] | log2 fold change [6] | log2 fold change [7] | log2 fold change [8] | log2 fold change [9] | log2 fold change [10] | log2 fold change [11] | log2 fold change [12] | log2 fold change [13] | log2 fold change [14] | log2 fold change [15] | log2 fold change [16] | log2 fold change [17] | log2 fold change [18] | log2 fold change [19] | log2 fold change [20]
1 | CAD (UniProt P27708) | 0.019 | -0.054 | -0.014 | -0.03 | -0.058 | -0.011 | -0.044 | 0.047 | -0.031 | -0.04 | 0.014 | -0.271 (active) | 0 | 0.033 | -0.013 | -0.013 | -0.115 | 0.053 | -0.028 | -0.106
2 | COQ9 (UniProt O75208) | 0.02 | -0.113 | -0.017 | 0.166 | -0.038 | -0.013 | 0.025 | 0.045 | 0.043 | -0.041 | 0.02 | -0.067 | 0.03 | -0.064 | -0.043 | -0.029 | 0.009 | 0.032 | -0.079 | -0.055
3 | CDK12 (UniProt Q9NYV4) | -0.019 | 0.463 | -0.072 | 0.303 | 0.062 | -0.226 | 0.005 | -0.03 | 0.134 | -0.018 | -0.056 | -0.054 | -0.362 | 0.376 | -0.161 | -1.11 (active) | -0.125 | 0.051 | 0.299 | 0
4 | CALB1 (UniProt P05937) | 0.029 | -0.192 | 0.006 | -0.024 | -0.022 | -0.071 | -0.024 | 0.015 | 0.013 | 0.027 | 0.033 | -0.166 | 0.015 | -0.039 | -0.031 | -0.038 | 0.022 | 0.017 | -0.006 | -0.105
5 | CDK6 (UniProt Q00534) | -0.012 | 0.037 | 0.021 | -0.06 | -0.051 | 0.036 | 0 | -0.012 | -0.019 | 0.015 | 0.062 | -0.033 | -0.042 | -0.004 | 0.033 | -0.009 | 0.001 | -0.012 | 0.018 | 0.024
6 | CCAR2 isoform 2 (UniProt Q8N163) | -0.038 | 0.024 | 0.063 | -0.065 | -0.072 | -0.187 | -0.03 | -0.042 | 0.04 | -0.034 | -0.037 | 0.024 | 0.046 | 0.011 | -0.001 | -0.093 | 0.103 | 0.169 | -0.009 | -0.063
7 | CEPT1 (UniProt Q9Y6K0) | 0.029 | -0.277 | -0.095 | -0.142 | 0.009 | 0.022 | -0.025 | 0.036 | 0.095 | 0.011 | 0.055 | -0.226 | 0.146 | 0.042 | -0.022 | -0.268 | -0.019 | 0.047 | 0.021 | -0.214
8 | CDC123 (UniProt O75794) | 0.005 | -0.043 | -0.016 | 0.032 | -0.048 | 0.024 | -0.057 | 0.001 | 0.017 | -0.027 | -0.001 | -0.246 (active) | 0.074 | -0.032 | 0.159 | 0.044 | -0.049 | 0.115 | 0.003 | 0.013
9 | COCH (UniProt O43405) | -0.018 | 0.024 | -0.018 | 0.077 | -0.063 | -0.144 | 0.131 | -0.078 | 0.049 | 0.001 | -0.051 | -0.05 | -0.033 | -0.016 | -0.052 | 0.059 | 0.154 | -0.053 | 0.052 | -0.042
10 | CDK1 (UniProt P06493) | 0.04 | 0.024 | 0.007 | 0.02 | -0.083 | -0.036 | 0.009 | 0.017 | 0.008 | -0.002 | 0.005 | -0.128 | -0.005 | -0.019 | 0.021 | -0.171 | -0.057 | 0 | -0.031 | 0.033
11 | COX7B (UniProt P24311) | 0.112 | 0.028 | -0.003 | -0.012 | 0.038 | -0.018 | 0.023 | 0.094 | -0.009 | -0.039 | -0.026 | 0.013 | 0.02 | -0.171 | 0.034 | 0.05 | 0.072 | 0.014 | -0.067 | 
12 | CASP3 (UniProt P42574) | 0.004 | -0.002 | 0.029 | 0.072 | -0.103 | 0.025 | 0.002 | -0.018 | 0.017 | 0.006 | 0.017 | 0.036 | -0.059 | -0.057 | -0.025 | -0.019 | -0.036 | -0.05 | -0.022 | -0.004
13 | CDK13 (UniProt Q14004) | -0.323 | 0.169 | 0.029 | 0.215 | -0.141 | -0.197 | 0.001 | 0.037 | 0.054 | -0.048 | -0.075 | -0.124 | -0.036 | 0.095 | 0.043 | -0.414 (active) | -0.118 | 0.141 | -0.006 | 0.063
14 | CAMK2G isoform 6 (UniProt Q13555) | -0.018 | 0.269 | 0.039 | -0.101 | -0.173 | -0.032 | -0.006 | -0.204 | 0.12 | 0.141 | -0.02 | -0.146 | -0.064 | -0.116 | -0.025 | -0.041 | 0.028 | -0.004 | 0.073 | 0
15 | CCNT1 (UniProt O60563) | -0.05 | 0.13 | 0.044 | 0.109 | -0.093 | -0.371 (active) | 0.021 | -0.158 | 0.098 | -0.049 | -0.124 | -0.088 | -0.098 | 0.13 | -0.076 | -0.1 | -0.075 | 0.076 | 0.181 | -0.277
16 | CMTM3 (UniProt Q96MX0) | -0.122 | 0.105 | -0.075 | -0.045 | -0.069 | -0.018 | 0.021 | 0.035 | -0.062 | -0.091 | 0.063 | -0.007 | -0.002 | -0.133 | 0.028 | 0.132 | -0.026 | -0.102 | -0.065 | 
